The record followed here is PubChem BioAssay AID1220 (Sanford-Burnham Center for Chemical Genomics, 2008).

Each structure is given as a SMILES string. About 1,300 (0.68%) of roughly 190,000 compounds were called active. For the sample, actives were picked, then their nearest neighbours and some compounds at random. Unmarked numbers belong to inactive results. Rule as the data show it: active = inhibition above about 50%; inactive = the rest.

The experiment deals with Mannose-6-phosphate isomerase (Homo sapiens) (UniProt P34949). Description: human PMI inhibitors, high substrate, primary screen, biochemical, fluorescence intensity, high mannose 6-phosphate (AID 1220). The conditions noted are these: recombinant PMI enzyme, coupled fluorescence intensity; at 20 µM; stronger effect = higher value.
Chain of Mannose-6-phosphate isomerase (Homo sapiens) (P34949 whole entry, looked up): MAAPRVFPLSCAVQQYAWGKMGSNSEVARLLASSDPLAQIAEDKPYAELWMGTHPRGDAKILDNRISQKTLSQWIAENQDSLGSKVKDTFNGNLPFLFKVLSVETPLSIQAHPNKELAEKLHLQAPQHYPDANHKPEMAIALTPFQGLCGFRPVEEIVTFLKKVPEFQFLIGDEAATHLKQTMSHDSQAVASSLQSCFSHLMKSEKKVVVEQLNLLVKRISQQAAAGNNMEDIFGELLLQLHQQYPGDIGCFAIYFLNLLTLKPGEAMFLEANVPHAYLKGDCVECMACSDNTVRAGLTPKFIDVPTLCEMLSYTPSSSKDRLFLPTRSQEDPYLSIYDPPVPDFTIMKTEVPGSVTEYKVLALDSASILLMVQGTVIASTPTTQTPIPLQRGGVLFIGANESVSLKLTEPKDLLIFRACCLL
Broadly, the inhibition is the change of the read-out against control, counted positive when it falls. For the compound `COc1cccc(C(=O)C2CCCN(C(=O)c3cccc(C#CC(C)(C)O)c3)C2)c1` (stereo not drawn), the inhibition is 13%. With `CN1CCC/C1=C/C=C1\SC(=S)NC1=O` the figure was 53.1% (active); with `COc1ccc(/C=C2\CC/C(=C\c3ccc(OC)cc3OC)C2=O)c(OC)c1`, 13.5%; with `Cc1cc(C)nc(/N=C2\NC(=O)CC(C(=O)O)N2c2ccc(F)c(Cl)c2)n1` (stereo not drawn), -5.5%. Under `CC(C)c1ccc(CNC(=O)C(=O)Nc2nccs2)cc1` stands -3.8%; under `CCN(CC)c1ccc(/C=N/NC(=O)c2c[nH]c3ccccc23)cc1`, 21.6%; under `CN(C)c1ccc(N=Cc2ccco2)cc1`, 63.2% (active). For `Cc1ccc2c(c1)NC(=O)C(CC(=O)NCCCN1CCN(c3cc(C)ccc3C)CC1)O2` (stereo not drawn), the inhibition was 9.9%.

As for `CCCCOc1ccc(Cc2c(COCC)[nH]c(=S)[nH]c2=O)cc1`, the inhibition is -4.9%. With `C/C(=C\C(=S)Nc1ccccc1)Nc1cccc2ccccc12` the figure was 60.8% (active); with `CCOC(=O)c1c(-c2ccco2)csc1NC(=O)CSc1nnc(N)s1`, 9.8%. With `O=C(O)c1cccc(NS(=O)(=O)c2ccc(Cl)c(C(=O)O)c2)c1` the figure was 1.9%; with `O=C(C1CCCCN1S(=O)(=O)c1ccccc1)N1CCN(C(c2ccccc2)c2ccccc2)CC1` (stereo not drawn), 9.8%. With `O=C(CSc1ccc(C(F)(F)F)cc1[N+](=O)[O-])Nc1ccc2ccccc2c1`, the inhibition is 10.8%. With `OCCN1CCN(c2ncnc3nc[nH]c23)CC1` the figure was 10.7%. Under `CSc1cccc(NC(=S)N(CCCN2CCCC(C)C2)Cc2cccs2)c1` (stereo not drawn) stands 4.6%; under `Nc1cc(=O)[nH]c(SCc2nnc(-c3ccccc3)o2)n1`, -0.3%. Under `Cc1sc2nc3c(C(=O)N4CCCC4)cc(C(=O)c4ccccc4O)cn3c(=O)c2c1C` stands 7.7%; under `COc1ccc(N2CCN(C(c3cccs3)C(C)NS(=O)(=O)c3ccccc3)CC2)cc1` (stereo not drawn), 20.1%; under `COc1ccccc1NC(=O)Nc1ccc2[nH]c(=O)[nH]c2c1`, 6.1%. As for `Cc1ccc2ncccc2c1[N+](=O)[O-]`, the inhibition is 9.7%.

Consider `CCN1CCN(C(=S)Nc2ccc3nc4n(c(=O)c3c2)CCCCC4)CC1`, for which the inhibition is -3.2%. On to `CCCc1nc(SCC(=O)c2ccc(OC)cc2)c2c(=O)n(C)c(=O)n(C)c2n1`, for which the inhibition was -2.5%. As to `Cc1ccc(S(=O)(=O)N2CCN(CC(=O)NC3CCCc4ccccc43)CC2)cc1C` (stereo not drawn), the inhibition is 13.8%. Under `Cc1c(-n2cc(C(=O)O)c(=O)c3cc(F)c(N4CCCC4)c(F)c32)c(=O)n(-c2ccccc2)n1C` stands 16%; under `CN(C)S(=O)(=O)c1cccc2c1C(=O)c1ccccc1C2=O`, 21%; under `CCN(CC)c1ccc(NC2=C(Cl)C(=O)c3ccccc3C2=O)cc1`, 56.9% (active). For the compound `Cc1cc(C)c(NC(=O)CS)c(Cl)c1`, the inhibition is -11.6%. Under `CCn1c(SCC(=O)N/N=C/C=C/c2ccco2)nnc1-c1ccccc1` stands -8.3%.

In the case of `Clc1ccc(Cn2cccn2)cn1`, the inhibition was 10.3%.

As to `Cc1ccc(NC2=CC(=O)C(=O)c3ccccc32)cc1`, the inhibition was 56.2% (active). Turning to `CCN(CC)P(=O)(Nc1ccc(SC(F)F)cc1)c1ccc(N(C)C)cc1NC(=O)c1ccco1` (stereo not drawn), the inhibition was 35.4%. Under `O=C(NC(=S)Nc1cccc2cnccc12)c1ccccc1` stands 54.7% (active); under `Cc1sc(/N=C/c2c(O)ccc3ccccc23)c(C#N)c1C`, -3.6%; under `COc1ccc(C(=O)N2CCN(Cc3cc(OC)c(O)c(OC)c3)CC2)cc1OC`, 61.1% (active). For the compound `COc1cccc(OC)c1C(=O)NC(=S)Nc1ccc2oc(=O)ccc2c1`, the inhibition is 10.5%. For the compound `CCOC(=O)c1ccc(NC(=O)Nc2ccc3c4c(cccc24)C(=O)N3CC)cc1`, the inhibition is 53.1% (active). Under `Oc1c(C=Nc2cccc3cccnc23)sc2ccccc12` stands -3.1%; under `Nc1ccccc1N=c1ssnc1Cl`, 38.1%. With `CC(C)(C)c1nn(-c2ccccc2)c2[nH]c(=O)c(CNc3ccc4c(c3)OCCO4)cc12` the figure was 5.7%.

For the compound `CC(=O)Nc1cc(OC(C)=O)c2nonc2c1OC(C)=O`, the inhibition was 78.3% (active). Turning to `O=C(Oc1cccc2c(O)cccc12)c1ccccc1`, the inhibition is 23.5%. For `Cc1ccc(O)c(N=Cc2sc3ccccc3c2Cl)c1`, the inhibition is 19.3%. Take `CCN(CC)c1ccc(NS(=O)(=O)c2ccc3c(c2)oc(=O)n3C)c(C)c1`: the inhibition was 23.7%. Under `Cc1[nH]c(=O)c(C#N)cc1-c1ccccc1` stands 10.3%; under `COc1cc(-c2cc(N)n(S(=O)(=O)c3ccccc3)n2)cc(OC)c1OC`, -2.1%; under `CCN1CCN(C(=O)C(C)Nc2ccc(OC)cc2OC)CC1` (stereo not drawn), 58.6% (active). Consider `COc1ccc(-c2ccc(/C=N/N3C(=O)C4C5C=CC(C6CC56)C4C3=O)o2)c([N+](=O)[O-])c1` (stereo not drawn), for which the inhibition was 42.2%. Turning to `c1ccc(CC2CCN(C3=Nc4cccc5cccc3c45)CC2)cc1`, the inhibition was 10.8%. With `CC1(C)CC(=O)C(C=Nc2ccc3c(c2)OCO3)=C(O)C1`, the inhibition is 14.2%. With `Cc1ccc(OCCN(C)C(=O)CC2C(=O)NCCN2CC(C)(C)C)cc1` (stereo not drawn), the inhibition was 41.2%. For `COC(=O)c1ccc2c(=O)n(CC3CCCO3)c(SCC(=O)NCCc3ccc(S(N)(=O)=O)cc3)nc2c1` (stereo not drawn), the inhibition was -2.9%. With `CC1(C)Cc2c(sc3nc(-c4cc5ccccc5o4)n(N)c(=O)c23)CO1`, the inhibition is 7%.

Regarding `CN(Cc1ccon1)C(=O)CC1C(=O)NCCN1CC(C)(C)C` (stereo not drawn), the inhibition is 35.3%. As to `C=CCc1cccc(/C=N/NC(=O)CNc2ccccc2)c1O`, the inhibition was -4.5%. With `CCC(=O)NC(c1ccc(OC)cc1)c1c(O)ccc2ccccc12` (stereo not drawn), the inhibition was 44.2%. With `O=C(O)c1ccccc1OC(=O)C12CC3CC(CC(C3)C1)C2` the figure was 2.3%; with `Cc1c(NC(=O)OCCSc2nc(N(C)C)nc(N(C)C)n2)sc(=S)n1C`, 5.4%; with `CC1=CC(=NOC(=O)c2cccc([N+](=O)[O-])c2)C=C(C)C1=O`, 19.6%. Under `CCC(=O)NC(c1ccc(OC)c(OC)c1)c1cc(Cl)c2cccnc2c1O` (stereo not drawn) stands 41.1%; under `CCOC(=O)N1CCN(Cc2ccccn2)CC1`, -7.5%; under `O=C(Nc1ccc2nsnc2c1)N1CCCCC1`, 24.1%. Take `COC(=O)c1ccc(NC(=S)NC2c3ccccc3CC2O)cc1` (stereo not drawn): the inhibition is 15.2%. With `CCOc1ccc(NC(=O)c2ccc(NC(=S)NC3CC3)cc2)cc1` the figure was 12.4%; with `CC1CCCN(C(C(=O)NC2CCCCC2)c2cc3c(cc2[N+](=O)[O-])OCO3)C1` (stereo not drawn), 41.4%; with `Oc1ccccc1/C=N/Nc1cc(N2CCCC2)nc(N2CCCC2)n1`, 52% (active). Under `COc1ccccc1OCC(=O)Nc1ccccn1` stands 1.4%. Under `Cc1ccc(/C=C2/C(=O)N(c3ccccc3)C(=S)N2C)o1` stands 52.2% (active); under `CC(=O)N1C(=O)/C(=C2\SC(=S)N(NS(=O)(=O)c3ccc(C)cc3)C2=O)c2ccccc21`, 38.2%. Regarding `COc1ccccc1-c1nc2ccccc2nc1-c1ccccc1`, the inhibition is 12.5%. With `CC(C)CC(=O)NC(c1ccccc1Cl)c1c(O)ccc2ccccc12` (stereo not drawn) the figure was 6.9%. With `CCC1(CC)C(=O)N=C2c3ccccc3C(=O)N21` the figure was -2.6%; with `COC(=O)C1=C(C)OC(N)=C(C#N)C1c1ccco1` (stereo not drawn), 2.9%; with `CC(=O)OCCCNc1cc(SCc2ccco2)c2nonc2c1[N+](=O)[O-]`, 40.1%. Take `O=C(Nc1ccc(NC(=O)C2CCCN2C(=O)OCc2ccccc2)cc1)c1ccco1` (stereo not drawn): the inhibition was -8.3%. Turning to `COc1cc(CNn2cn[nH]c2=S)cc(Br)c1OCc1ccccc1F`, the inhibition was 0.2%.

Turning to `COc1ccc(CNS(=O)(=O)NCc2ccc(C)cc2)cc1`, the inhibition was -7.2%.

`O=C1C2C3C=CC(C3)C2C(=O)N1/N=C/c1ccc(-c2ccccc2[N+](=O)[O-])o1` (stereo not drawn): the inhibition was 51.5% (active). As for `O=C1C2C3C=CC(CC3)C2C(=O)N1/N=C/c1ccc(O)c(O)c1` (stereo not drawn), the inhibition was -11.1%.

For the compound `COCC(=O)Nc1nnc(CCc2ccccc2)s1`, the inhibition is 9.8%. Under `Cc1c(Nc2cc(N3CCOCC3)c3nonc3c2[N+](=O)[O-])c(=O)n(-c2ccccc2)n1C` stands 27.1%. With `Cc1cc(NC(=O)CSc2nnc(C3CC3)n2-c2ccccc2)no1` the figure was -7.9%; with `CCN1CCCn2c1nc1c2c(=O)n(C)c(=O)n1C`, -4.6%.

For the compound `CCN(CC)C(=O)C(=O)Nc1ccc(OCc2ccccc2)cc1`, the inhibition is 0.5%. Under `CCN(CC)c1ccc(C=Nc2ccc(N(C)C)cc2)c(O)c1` stands 28.1%; under `CCOc1cc(N2CCOCC2)c(OCC)cc1NC(=O)CSc1ncccn1`, 50.6% (active); under `NC(=O)C1=C[C@@H](c2csc3ccccc23)C[C@@H](OCCCCO)O1`, 59.2% (active). With `COC(=O)CCCCC1SCC2NC(=O)NC21` (stereo not drawn) the figure was -4.5%; with `O=C(NC(=S)Nc1cccc2ncccc12)c1ccccc1`, 30.3%; with `O=[N+]([O-])c1ccc(/C=N/N=C/c2ccc([N+](=O)[O-])o2)o1`, 24.5%.

Take `CCC(=O)NC(c1ccc([N+](=O)[O-])cc1)c1c(O)ccc2ccccc12` (stereo not drawn): the inhibition was 14.3%. Turning to `CN1C(=S)SC(N(O)C(=O)Nc2cccc3ccccc23)C1(C)C` (stereo not drawn), the inhibition was 62.9% (active). With `COc1ccc(CCNC(=O)CCCn2nc(C)c([N+](=O)[O-])c2C)cc1OC` the figure was 8.3%.
